Results reported in PubChem BioAssay (NCI).
Compounds without any hit were thinned out: in the full panel of roughly 79,000, 15% have a hit. A number with no mark means an inactive call. Calls of active or inactive are those of the source. No stated cut-off is given here; in the data, active means growth inhibition above about 70%; inactive means the rest.

Key:
[1] = NCI Yeast Anticancer Drug Screen. Data for the rad50 strain (AID 155);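 further: 0% = growth of vehicle-only cultures of the same strain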; conditions: S. cerevisiae rad50 strain growth inhibition, active compounds read high
In short: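 Relative growth inhibition (compound vs vehicle) was measured in yeast with a defined repair-gene alteration.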

[2] = NCI Yeast Anticancer Drug Screen. Data for the mec2-1 strain (AID 157); conditions: S. cerevisiae mec2-1 strain, active compounds read high
In short: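 Strain: mec2-1 (DNA repair/cell cycle alteration). Compound exposure, then growth measured; inhibition expressed relative to vehicle.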

[3] = NCI Yeast Anticancer Drug Screen. Data for the sgs1 mgt1 strain (AID 161);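 further: 0% = growth of cultures given vehicle only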; conditions: S. cerevisiae sgs1 mgt1 strain, active compounds read high
In short: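 Inhibition of yeast growth, normalised to vehicle-treated controls, is reported for a strain bearing genetic alterations in DNA damage repair.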

[4] = NCI Yeast Anticancer Drug Screen. Data for the cln2 rad14 strain (AID 165);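 further: 0% = growth equal to vehicle treated cultures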; conditions: S. cerevisiae cln2 rad14 strain, active compounds read high
In short: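 Compounds are applied to the cln2 rad14 yeast strain, and growth is then compared with that of vehicle-treated cultures to give inhibition.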

[5] = NCI Yeast Anticancer Drug Screen. Data for the bub3 strain (AID 167); conditions: S. cerevisiae bub3 mutant strain, active compounds read high
In short: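 Screening used yeast with an engineered genetic alteration affecting cell cycle control. Compound-exposed cultures were compared with vehicle cultures, and reduced growth was taken as inhibition.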

[6] = NCI Yeast Anticancer Drug Screen. Data for the mlh1 rad18 strain (AID 175); conditions: S. cerevisiae mlh1 rad18 strain growth inhibition, active compounds read high
In short: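 Read-out is yeast growth inhibition, calculated against vehicle-only controls. The compound was applied to a strain engineered with DNA damage repair alterations.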

[7] = at 5.0 µM (retest, dose inferred, filed as 0.5)
[8] = at 50.0 µM (retest, dose inferred, filed as 5.0)

SMILES	growth inhibition [1, 7] [%]	growth inhibition [1, 8]	growth inhibition ([1]; at 50.0 µM)	growth inhibition [2, 7] [%]	growth inhibition [2, 8]	growth inhibition ([2]; at 50.0 µM)	growth inhibition [3, 7]	growth inhibition [3, 8]	growth inhibition ([3]; at 50.0 µM)	growth inhibition [4, 7] [%]	growth inhibition [4, 8]	growth inhibition ([4]; at 50.0 µM)	growth inhibition [5, 7]	growth inhibition [5, 8]	growth inhibition ([5]; at 50.0 µM)	growth inhibition [6, 7]	growth inhibition [6, 8]	growth inhibition ([6]; at 50.0 µM)
O=C1CC(c2ccccc2)c2c(ccc3ccccc23)O1 (configuration not stated)	-1	90% (active)	87% (active)	1	86% (active)	62.2%	-1%	86% (active)	75.2% (active)	6	77% (active)	45.5%	6%	86% (active)	72% (active)	-1%	88% (active)	72.8% (active)
CNC(=O)OCC1=CC(=O)C(OC)=C(OC)C1=O	-15	-8%	4.5%	-12	-14%	11.9%	-10%	-2%	28.4%	-6	-5%	9.55%	-9%	-6%	-20.6%	-8%	-5%	8.95%
O=C(c1ccccc1)c1ccc2c(c1)CCCC2	-4	-14%	76.5% (active)	-12	-23%	60.2%	-5%	-6%	76.8% (active)	-5	-48%	19.6%	2%	49%	69.7%	0%	-29%	71.4% (active)
NC(=S)N/N=C/c1cn(CCCl)c2ccccc12	7	30%	57.5%	-49	49%	19.8%	-17%	63%	62.9%	2	59%	42.9%	-11%	56%	24.1%	-32%	35%	45.9%
O=C(c1ccccc1)C(Br)C(Br)c1ccc(Cl)c(Cl)c1 (configuration not stated)	67	96% (active)	-8.65%	69	98% (active)	24.3%	92% (active)	97% (active)	60.1%	39	97% (active)	-16.2%	87% (active)	98% (active)	13.1%	73% (active)	97% (active)	77.8% (active)
Cc1cc[c]([Sn]([Cl])([O][Sn]([Cl])([c]2ccc(C)cc2)[c]2ccc(C)cc2)[c]2ccc(C)cc2)cc1	17	57%	84.7% (active)	15	55%	89.2% (active)	29%	63%	85.8% (active)	2	35%	83.1% (active)	16%	67%	86.7% (active)	26%	54%	91.3% (active)
OCCCCCCCCCl	0	10%	35.5%	-6	6%	21.6%	1%	9%	45.1%	8	5%	35.9%	-3%	0%	-24.9%	-1%	9%	14.1%
OCC(O)C(O)C(/C=N/Nc1ccccc1)=N/Nc1ccccc1 (configuration not stated)	11	45%	44%	7	32%	13.7%	10%	57%	47.4%	51	38%	13.4%	6%	-65%	-5.35%	2%	61%	60.4%
COc1ccc2c(c1)CCC1C2CCC2(C)C(=O)C(SC3=NC=NC4=NC=NC43)CC12 (configuration not stated)	24	97% (active)	97% (active)	25	99% (active)	92.7% (active)	49%	99% (active)	96.7% (active)	-3	98% (active)	91.8% (active)	19%	97% (active)	92.2% (active)	20%	98% (active)	96.2% (active)
